# High-throughput results deposited in PubChem by Broad Institute.
# Not all results are given here.
# aSyn UTR act = Activators working through SNCA 5'UTR binding (MLPCN). alpha-synuclein 5'UTR reporter, activators screen. activity score, % (tested at 7.5 µM), hits read low. 300,000 tested, 7.1% active. AID 1814; in the data active means activity score below about -60%
# An asterisk follows results filed as active.
SMILES,aSyn UTR act
O=C(Oc1ccc2c(c1)OCO2)c1ccc(F)cc1Cl,-176*
Cc1ccc(-c2cc(N)n(-c3ccccc3)n2)cc1,-115*
O=C(COc1ccccc1)Nc1nnc(C23CC4CC(CC(C4)C2)C3)s1,-75*
CN(C)c1ccc(N=Nc2cccc(F)c2)cc1,-106*
CCOC(=O)C(CC(=O)c1ccccc1)CC(=O)c1ccccc1,-105*
COCCCNC(=S)NNC(=S)Nc1ccccc1,-65*
CCC(=O)NC(/C=C/c1ccccc1)c1cc([N+](=O)[O-])c2cccnc2c1O (stereo unspecified),-94*
CCCCNc1ncnc2c1cnn2-c1ccccc1,-260*
O=C(Nc1ccc2c(c1)OCO2)N1CCN(c2ncccn2)CC1,-111*
CCc1ccc(C(=O)Cn2ncc(Cl)c(Cl)c2=O)cc1,-64*
C[C@@H]1OC(Nc2ccc(N=Nc3ccccc3)cc2)[C@H](O)[C@H](O)[C@H]1O (stereo partly specified),-88*
OC(COc1ccc(Cl)cc1)CSc1ccccn1 (stereo unspecified),-90*
Cc1nc(NC(=O)c2ccc(Br)o2)sc1C,-129*
O=C(Nc1ccc2c(c1)OCO2)Nc1ccccn1,-86*
COc1cccc(-c2cc(C(=O)Nc3ccccc3SC)no2)c1,-141*
Cc1ccnc(NC(=O)c2cccc(S(=O)(=O)N3CCCc4ccccc43)c2)c1,-128*
Cc1cc(N2CCOCC2)ccc1/C=C1\SC(=O)N(C(C)C)C1=O,-115*
CCOc1ccc(S(=O)(=O)N(CC(=O)N/N=C/c2ccc(-c3ccc([N+](=O)[O-])cc3)o2)c2ccccc2)cc1,-72*
O=S(=O)(Nc1cccc(-c2ccc(N3CCCCCC3)nn2)c1)c1cccc(F)c1,-108*
Cc1ccc(C(=O)Cn2c(-c3ccccc3)noc2=O)cc1,-100*
Cc1cccc(NC(=O)c2cc([N+](=O)[O-])ccc2Cl)c1O,-85*
CC(=O)c1cnc2cc(-c3cccc(Br)c3)nn2c1C,-213*
O=C(N/N=C/c1ccc(OCc2ccccc2)cc1)c1ccco1,-103*
COc1ccc(N/C=C\C(=O)c2ccc3c(c2)OCO3)cc1,-264*
CN(C)/C=C1\N=C(c2ccc(Cl)cc2Cl)OC1=O,-149*
SMILES,aSyn UTR act
Cc1ccccc1OCc1nc2ccccc2c(=O)n1N,-113*
Brc1ccc(-c2noc(C3CCCCC3)n2)cc1,-143*
CSc1nc(O)c(N=Nc2ccc(F)cc2F)c(=O)[nH]1,-138*
CCc1ccc(C(=O)Cn2ccsc2=N)cc1,-102*
COCCNC(=O)C(c1cccnc1)N(Cc1ccccc1)C(=O)Cn1nnc2ccccc21 (stereo unspecified),-65*
COc1ccc(/C=C2\CCC/C(=C\c3ccc(OC)c(OC)c3OC)C2=O)c(OC)c1OC,-71*
Cc1ccc(C(=O)Nc2ccc(F)cc2)o1,-73*
Cc1ccc(NC(=O)Nc2ccc(Cl)cn2)cc1,-147*
CCOc1ccc(/C=N/Nc2ccccn2)cc1OC,-177*
Cc1ccc(/C(N)=N/OC(=O)CCCc2ccccc2)cc1,-68*
COc1ccc(OCCNC(=O)c2ccc(C)cc2)cc1,-79*
Oc1cccc(Nc2c3ccccc3nc3ccccc23)c1,-81*
O=C(Nc1ccnc(-c2cccnc2)n1)c1ccc(Cl)cc1,-117*
COc1ccc2nc(C)cc(N/N=C/c3ccc(F)cc3)c2c1,93
N#C/C(=C\c1ccc(N2CCOCC2)c([N+](=O)[O-])c1)c1nc2ccccc2[nH]1,-163*
O=C(CNC(=S)NC(=O)c1ccco1)c1ccccc1,-80*
COc1ccc(/C=C/C(=O)c2ccc[nH]2)c(OC)c1OC,-194*
Cc1ccccc1NC(=S)c1nc2ccccc2[nH]1,-145*
CCOC(=O)c1ccc2[nH]c3ccccc3c2c1,-133*
CC(C)(C)C1CCC(=O)N(CCOc2ccccc2)CC1 (stereo unspecified),-101*
O=C(Cn1c2ccccc2c(=O)c2ccccc21)N/N=C/c1ccc(N2CCCC2)c([N+](=O)[O-])c1,111
O=C(NCCc1ccccc1)C(=O)NCC1CCCO1 (stereo unspecified),-64*
O=C(N/N=C\c1ccc([N+](=O)[O-])s1)c1cncc(Br)c1,77
CN1CCN(c2ccc(-c3ccc4ccccc4n3)cc2)CC1,112
Cc1nc2c(sc3nc4c(cc32)COC(C)(C)C4)c(=O)n1Cc1ccccc1,-109*
SMILES,aSyn UTR act
Cc1csc(NC(=O)c2nc3nccc(C)n3n2)n1,-147*
Cc1c(O)ccc(C(=O)COc2ccc(F)cc2)c1O,-154*
CCOC(=O)CNC(=O)c1ccc(OCC(F)(F)F)cc1,-76*
COc1ccc(NC(=O)c2ccc(Br)o2)cc1,-159*
CCn1c2ccccc2c2cc(NC(=O)CSc3nnc(-c4cccc(C)c4)o3)ccc21,-63*
C(/CCc1ccccc1)=N\Nc1nc2ccccc2[nH]1,-67*
COc1ccc(/C=N/Nc2ccc(C(=O)O)cc2)c(OC)c1OC,-118*
CCOC(=O)N1CCN(C(=O)c2cc(COc3ccc(F)cc3F)on2)CC1,-65*
C/C(=N/NC(=O)c1ccc(Cl)s1)c1ccc(NC(=O)COc2ccc(Cl)cc2)cc1,-77*
CCc1ccc2nc(N(CCN(C)C)C(=O)c3ccc4ncsc4c3)sc2c1,-114*
O=C(COC(=O)c1cccs1)c1ccc2ccccc2c1,-121*
COc1ccccc1N1CCN(/N=C/c2ccc(Cl)c([N+](=O)[O-])c2)CC1,-128*
O=C(CNc1ccc(Br)cc1)c1ccc(Br)s1,-68*
Cn1c(=O)c2c(nc(SCCN3CCOCC3)n2Cc2ccc(F)cc2)n(C)c1=O,-130*
CCOC(=O)c1ccc(NC(=O)c2ccccc2C)cc1,-156*
Oc1ccccc1-c1cc(-c2ccc(F)cc2)n[nH]1,-128*
CSc1ccccc1OCc1cc(C(=O)N(C)Cc2ccncn2)no1,-81*
COC(=O)CCC(=O)Oc1ccc(OC(=O)CCC(=O)OC)cc1,-62*
Cc1cccc(NC(=O)CN2C(=O)N/C(=C\c3ccc(N4CCOCC4)cc3)C2=O)c1,-100*
CCc1nc2c(c(=O)c3ccccc3n2C)c(=O)n1CCc1ccc(OC)cc1,74
Cc1ccc(C2=Nc3ccc(Br)cc3C(c3ccncc3)=NN2)cc1,-70*
COc1ccc(C(=S)Nc2ccc(C)cc2)cc1,-153*
CC(=O)Nc1cc(NC(C)=O)c(N=Nc2ccccc2)cc1C,-89*
COc1cccc(N=Nc2c(C)[nH]n(-c3ccccc3)c2=O)c1,-145*
COc1ccc(C2Nc3ccccc3C(=O)N2c2ccccc2)cc1CN1CCOCC1 (stereo unspecified),-70*
SMILES,aSyn UTR act
Oc1ccc(NCc2ccc(OCc3ccccc3)cc2)cc1,-100*
CCCC(=O)N(C)c1nnc(-c2ccc(OC)cc2)s1,-129*
Nc1cnc(Nc2ccc(Br)cc2)nc1N,-106*
O=C(Nc1ccc2c(c1)OCO2)c1cccc(S(=O)(=O)N2CCCC2)c1,-104*
COC(=O)c1c(NC(=O)c2ccc([N+](=O)[O-])o2)sc2c1CCN(C(C)C)C2,105
C/C(=C\c1ccccc1)C(=O)Nc1nccs1,-121*
S=C(Nc1ccc(Nc2ccccc2)cc1)NN1CCOCC1,-99*
O=C(Nc1cc(-c2nc3ccccc3s2)ccc1Cl)c1ccc2c(c1)OCO2,-70*
CCOC(=O)C(CC)/C(C)=N\NC(=O)c1ccccc1O (stereo unspecified),93
CSc1ccccc1OCc1cc(C(=O)N(C)Cc2cnccn2)no1,-97*
Cc1occc1C(=O)N/N=C/c1ccc(OCc2ccccc2)cc1,-138*
Cc1ccsc1/C=N/N=C/c1sccc1C,-181*
S=C(Nc1ccc(Cl)cc1)c1nc2ccccc2[nH]1,-79*
O=C(NCC1CCCCC1)c1ccc(F)cc1Cl,-124*
CCN1C(=O)/C(=C2/C=Cc3ccccc3N2C)OC1=S,-200*
Cc1ccnc(NC(=O)c2cc3ccccc3oc2=O)c1,-202*
O=C(Nc1ccc2c(c1)OCO2)c1ccc(COc2ccc3c(c2)CCC3)o1,-76*
